Reference: PubChem BioAssay AID1117361 (Southern Research Institute, 2015)
Hit rate of the full screen: of about 3,600 compounds, about 900 (25%) were called active. The rule behind the calls is not given here. Only a sample is shown. Results with a measured potency or affinity are listed apart.

Biological target: Protein Tat (Human immunodeficiency virus type 1 group M subtype B (isolate HXB2)) (UniProt P04608)
Test: HIV-1 Tat–TAR interaction blockers – biochemical, fluorescence polarization, FAM-labeled TAR RNA, counter-screen for Vif-APOBEC3G degradation inhibitor project, dose response (AID 1117361)
Details: Tat-TAR RNA binding; series mostly up to 100 µM

Compound	outcome
Cc1ccc2c(c1)CCCN2C(=O)c1cc(C)c(C)s1	inactive
Cc1ccc(NC(=O)C(C)Sc2nc3nc(C)cc(C)n3n2)cc1 (configuration not stated)	inactive
Cc1cc(C)n(-c2ncc(-c3ccccc3)nn2)n1	inactive
C=CCOC(=O)CN1C(=O)c2ccccc2C1=O	inactive
O=C(NC1CCCCC1)c1sc(=S)n2c1[nH]c(=O)c1ccccc12	inactive
Cc1ccc(-n2nnnc2SCn2nnc3ccccc3c2=O)cc1	inactive
Cc1cccc(CCNC(=O)CCc2nc(-c3ccccc3F)no2)c1	inactive
Cc1cc(C)nc(N(C#N)CN2C(=O)c3ccccc3S2(=O)=O)n1	inactive
Nc1ccc(S(=O)(=O)c2cc(O)c3ccccc3c2O)cc1	inactive
CCOC(=O)CS(=O)(=O)c1ccc2ccccc2c1	inactive
CCc1cc(C=NC2CCCCC2)c(O)s1	inactive
CN(C)NC(=S)NC1CCS(=O)(=O)C1 (configuration not stated)	inactive
CCCOc1ccc2[nH]cc(C(=O)O)c(=O)c2c1	inactive
Cc1ccc(Oc2ccc(/C=N/O)cn2)cc1	inactive
O=S(=O)(Nc1ccc2c(c1)nc1n2CCN(Cc2ccccc2)C1)c1ccc(Cl)cc1	inactive
COCCCNc1nc2c(c(=O)n(C)c(=O)n2C)n1Cc1cccc(OC)c1	inactive

Compound	outcome
CCCCc1c(C)nc2ccc(Br)cc2c1SCCC#N	inactive
COc1ccc(C)cc1Nc1c2c(nc3ccccc13)CCC2	inactive
COc1cc2ccccc2nn1	inactive
CC(=O)Nc1nonc1NC(=O)CSC1=NCCS1	inactive
CNC(=O)CN1C(=O)NC2(CCc3ccccc32)C1=O (configuration not stated)	inactive
O=C(CSc1nnc(CN2CCOCC2)n1-c1ccccc1)Nc1ccc(Cl)cc1	inactive
CC1(C)CC(=O)C2=C(C1)N(Cc1cccnc1)C(=O)C2(NC(=O)C1CC1)C(F)(F)F (configuration not stated)	inactive
Cc1cc(C)cc(N(CCC#N)C(=O)CSc2nc3nc(C)cc(C)n3n2)c1	inactive
Cc1c(C(=O)Nc2cccc([N+](=O)[O-])c2)csc1-c1ccccc1	inactive
O=C(Nc1ccc(C(=O)N2CCOCC2)cc1)c1ccccc1[N+](=O)[O-]	inactive
O=C(C1CCN(S(=O)(=O)N2CCOCC2)CC1)N1CCN(Cc2ccc3c(c2)OCO3)CC1	inactive
CN(CCO)CC(O)CN(c1ccccc1)c1ccccc1 (configuration not stated)	inactive
CCOC(=O)c1c(Nc2ccccc2N)cc(C)nc1C	inactive
COC(=O)c1c[nH]n2c(=O)c(Cc3ccc(F)cc3Cl)c(C)nc12	inactive
O=C(CCc1nc(-c2ccccc2F)no1)NC1CCCCCC1	inactive
CCOc1ccc(N(CC(=O)Nc2ccccc2C(=O)NCc2ccco2)S(C)(=O)=O)cc1	inactive
